Reference: the supplement of paper PMC12282887
± gives the standard deviation of the averaged measurements.

Test system: E. coli BW25113 marRABp lux reporter
Assay: promoter activity interaction Z-score (Lux/OD deviation from empty-vector control); higher = stronger promoter induction by the compound
Procedure: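 E. coli BW25113 (wild type or ΔmarA/ΔsoxS/Δrob) carrying pTU175 luxCDABE promoter reporters was grown in LB in 384-well plates at 37°C with each of 94 compounds at 4 two-fold concentrations, in biological duplicates. Luminescence and OD600 were read every 30 min for 12 h and integrated as AUC over 8 h (0-8 h WT, 1-9 h mutants). Lux AUC was divided by OD AUC; the interaction score is the residual of a Huber robust fit of each promoter against the empty-vector control, then Z-transformed per promoter.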

Row | SMILES | promoter activity interaction Z-score (0.038 µg/ml, genetic background: wild type) | promoter activity interaction Z-score (0.038 µg/ml, genetic background: ΔmarA) | promoter activity interaction Z-score (0.038 µg/ml, genetic background: Δrob) | promoter activity interaction Z-score (0.038 µg/ml, genetic background: ΔsoxS) | promoter activity interaction Z-score (0.076 µg/ml, genetic background: wild type) | promoter activity interaction Z-score (0.076 µg/ml, genetic background: ΔmarA) | promoter activity interaction Z-score (0.076 µg/ml, genetic background: Δrob) | promoter activity interaction Z-score (0.076 µg/ml, genetic background: ΔsoxS) | promoter activity interaction Z-score (0.15 µg/ml, genetic background: wild type) | promoter activity interaction Z-score (0.15 µg/ml, genetic background: ΔmarA) | promoter activity interaction Z-score (0.15 µg/ml, genetic background: Δrob) | promoter activity interaction Z-score (0.15 µg/ml, genetic background: ΔsoxS) | promoter activity interaction Z-score (0.3 µg/ml, genetic background: wild type) | promoter activity interaction Z-score (2.6 µg/ml, genetic background: wild type) | promoter activity interaction Z-score (2.6 µg/ml, genetic background: ΔmarA) | promoter activity interaction Z-score (2.6 µg/ml, genetic background: Δrob) | promoter activity interaction Z-score (2.6 µg/ml, genetic background: ΔsoxS) | promoter activity interaction Z-score (5.3 µg/ml, genetic background: wild type) | promoter activity interaction Z-score (5.3 µg/ml, genetic background: ΔmarA) | promoter activity interaction Z-score (5.3 µg/ml, genetic background: Δrob) | promoter activity interaction Z-score (5.3 µg/ml, genetic background: ΔsoxS) | promoter activity interaction Z-score (10.6 µg/ml, genetic background: wild type) | promoter activity interaction Z-score (10.6 µg/ml, genetic background: ΔmarA) | promoter activity interaction Z-score (10.6 µg/ml, genetic background: Δrob) | promoter activity interaction Z-score (10.6 µg/ml, genetic background: ΔsoxS) | promoter activity interaction Z-score (21.1 µg/ml, genetic background: wild type) | promoter activity interaction Z-score (21.1 µg/ml, genetic background: ΔmarA) | promoter activity interaction Z-score (21.1 µg/ml, genetic background: Δrob) | promoter activity interaction Z-score (21.1 µg/ml, genetic background: ΔsoxS)
1 | Cc1c(N)nc([C@H](CC(N)=O)NC[C@H](N)C(N)=O)nc1C(=O)N[C@H](C(=O)N[C@H](C)[C@@H](O)[C@H](C)C(=O)N[C@H](C(=O)NCCc1nc(-c2nc(C(=O)NCCC[S+](C)C)cs2)cs1)[C@@H](C)O)[C@@H](OC1OC(CO)C(O)C(O)C1OC1OC(CO)C(O)C(OC(N)=O)C1O)c1cnc[nH]1 (some centres undefined) [Bleomycin] | -0.417 ± 0.23 | -0.0394 ± 0.031 | -0.132 ± 0.16 | 0.0622 ± 0.095 | 0.0986 ± 0.2 | 0.278 ± 0.39 | 0.331 ± 0.28 | 0.321 ± 0.053 | 0.24 ± 0.21 | 0.245 ± 0.13 | 0.652 ± 0.46 | 0.457 ± 0.048 | 2.68 ± 0.29 |  |  |  |  |  |  |  |  |  |  |  |  |  |  |  | 
2 | CC(=O)N[C@H]1[C@@H](O[C@@H]2O[C@H](CC(O)[C@H]3O[C@@H](n4ccc(=O)[nH]c4=O)[C@H](O)[C@@H]3O)[C@H](O)[C@H](O)[C@H]2NC(=O)/C=C/CC(C)C)O[C@H](CO)[C@@H](N)[C@@H]1O (some centres undefined) [Tunicamycin] |  |  |  |  |  |  |  |  |  |  |  |  |  | -0.437 ± 0.048 | -0.39 ± 0.54 | -0.2 ± 0.15 | -0.379 ± 0.38 | -0.455 ± 0.15 | -0.634 ± 0.41 | -0.284 ± 0.008 | -0.282 ± 0.18 | -0.326 ± 0.14 | -0.464 ± 0.54 | -0.127 ± 0.2 | -0.485 ± 0.34 | -0.471 ± 0.16 | -0.634 ± 0.25 | -0.663 ± 0.56 | -0.645 ± 0.46
